What all share (assay): NCI-60 one-dose screen, 48 h (100 = growth as untreated, 0 = no growth, -100 = all killed)
Settings in all cases: 10 µM unless noted

In test [1] the test system is NCI-H23 lung.
The test system of test [2] is NCI-H226 lung.
Test [3] concerns NCI-H322M lung.
Test [4] concerns HOP-62 NSCLC.
Test [5] deals with NCI-H460 lung.
Test [6] concerns HOP-92 NSCLC.
For test [7], the system named is A549/ATCC NSCLC.
Test [8] deals with 786-0 renal.
Test [9] concerns COLO 205 colon.
Test [10] deals with NCI-H522 lung.

From PubChem BioAssay (NCI) come the findings set out here.

This is part of a sample that, as a whole, favours compounds with a hit. Of some 83,000 tested, about 20% had one in any assay.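 Cells were grown in 96-well plates and exposed to the test compound at a single concentration for 48 hours; results are reported as percent growth, with values below 10 considered active.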 A number with no mark means an inactive call. Activity calls are given as the source filed them.

For the molecule `N#CC1=C(N)Oc2ccc3ccccc3c2C1c1ccccc1Cl` (stereo not given), the growth is 61.6% in [1]; 70.8% in test [2]; 74.9% in [3]; 38.7% in test [4]; 20.4% in test [5]; 69.1% in test [6]. In addition, the growth in test [7] is 53%; in [8], 42.4%; in [9], 39.3%.

On to `CC(C)=CCC[C@](C)(O)[C@H]1CC[C@]2(C)[C@@H]1CC[C@@H]1[C@@]3(C)C/C(=C/c4ccc(Br)cc4)C(=O)C(C)(C)[C@@H]3CC[C@]12C`, for which the growth in [1] is 85.3%; in test [2] it was 82.7%; in test [3], 101%; in test [4], 98.5%; in test [6] it was 75.5%; in [10], 96.4%. Moreover, the growth in test [7] is 76.6%; in test [8], 93.8%.

Take `O=C(O)/C(=C/c1ccc(O)cc1)c1ccccc1`: the growth in [1] was 93.9%; in test [2], 100%; in test [3], 100%; in test [4], 88.8%; in [6], 83.1%; in test [10], 95%. The figures for the growth in test [7], in [8] and in [9] were 93%, 92.2% and 120%, respectively.

For the molecule `COc1cc(/C=C/c2cc(/C=C/c3ccc(O)c(OC)c3)n(-c3ccccc3)c(=O)n2)ccc1O`, the growth is 78.4% in [1]; 80.2% in [2]; 86.8% in [3]; 85.8% in [4]; 78.8% in test [6]; 68.2% in test [10]. For the same molecule, the values for the growth in [7], in [8] and in test [9] were 90.6%, 85.1% and 71.3%, respectively.

Turning to `C[C@@H](Oc1ccc(C(=O)NS(=O)(=O)C(C)(C)C)cc1C(F)(F)F)c1ccc(Oc2ccccc2)cn1`, the growth in test [1] is 61.2%; in [2], 72.7%; in test [3], 54.3%; in [4] it was 52.2%; in [6] it was 63.7%; in [10], 24.5%. The growth in test [7] was 74.8%; in test [8], 37.5%; in [9], 48.7%.

Consider `Cc1cc2nc3c4cc(O)ccc4n(CCN(C)C)c3nc2cc1C`, for which the growth in test [1] is -35.3% (active); in [2], -24.6% (active); in test [3], -11% (active); in test [4] it was 3.06% (active); in test [6] it was 21.1%; in test [10] it was -13.5% (active). The growth in test [7] is -32.7% (active); in test [8] it was 5.67% (active); in [9], -40.6% (active).

On to `NCCn1cc(-c2nc(-c3c[nH]c4ncccc34)cs2)c2ccccc21`, for which the growth in test [1] is 83%; in [2], 70.6%; in test [3], 74.6%; in test [4], 75.4%; in test [6], 54.3%; in test [10], 90.4%. The figures for the growth in test [7], in test [8] and in [9] were 76.8%, 89.8% and 96.7%, respectively.

Take `Cc1ccnc2c(OCc3ccccc3)cccc12`: the growth in test [1] is 93.5%; in test [2] it was 81.9%; in test [3] it was 76.4%; in [4], 106%; in test [6], 53.4%; in test [10], 105%. In addition, the growth in [7] is 93.5%; in test [8], 96.1%; in [9], 113%.

Take `c1cnc2[nH]cc(-c3csc(-c4cn(CCCN5CCCCC5)c5ccccc45)n3)c2c1`: the growth in test [1] is 79.7%; in test [2], 77%; in [3] it was 83.8%; in test [4] it was 54.6%; in test [5] it was 10.1%; in test [6], 35.1%. Also, the growth in test [7] was 58.3%; in test [8], 56.3%; in [9] it was -74% (active).

Take `C=CC(=O)N[C@H](Cc1ccc(-c2cc(Cl)cc(Cl)c2)cc1)[C@H](O)[C@@H](O)C(=O)O`: the growth in test [1] was 93.6%; in test [2], 71.3%; in test [3], 100%; in test [4] it was 87.3%; in test [6], 84.4%; in test [7], 72%. Also, the results for the growth in test [8] and in test [9] were 92.2% and 91.9%, respectively.

With `COc1ccc(-c2cc(-c3c(C)oc4cc5occc5c(OC)c4c3=O)nc(N)c2C#N)cc1OC`, the growth in [1] was 73.4%; in test [2], 66.2%; in test [3], 81.2%; in test [4] it was 50.3%; in test [6] it was 10.6%; in [7], 57.2%. Further, the figures for the growth in test [8] and in [9] were 83.1% and 68.1%, respectively.

On to `COc1ccc(C2(Cl)c3ccccc3N(c3ccccc3)c3ccccc32)cc1`, for which the growth is -14.8% (active) in [1]; 9.96% (active) in test [3]; 8.43% (active) in test [4]; -55.2% (active) in test [5]; -14.7% (active) in [6]; -3.22% (active) in [10]. The growth is 9.18% (active) in [7], -48.8% (active) in [8] and -42.8% (active) in [9].

For the molecule `Nc1nc(Br)nc2c1ncn2C1CC(O)C(CO)O1` (stereo not given), the growth in [1] was 20.2%; in test [2], 89.6%; in test [3] it was 83.6%; in [5] it was 97.9%; in [6], 51.5%; in test [10] it was 109%. Moreover, the growth in test [7] is 51.4%; in [8] it was 62.8%; in [9] it was 62.8%.

`C=C(C)[C@@H]1CC[C@]2(C(=O)N3CCCNCC3)CC[C@]3(C)[C@H](CC[C@@H]4[C@@]5(C)CCC(=O)C(C)(C)[C@@H]5CC[C@]43C)[C@@H]12`: the growth was 98.4% in [1]; 90.7% in test [2]; 102% in test [3]; 97.7% in test [5]; 48.4% in [6]; 101% in test [10]. The growth was 86.2% in [7], 94.9% in test [8] and 101% in test [9].

Turning to `NC(=O)[C@@H]1CC2CCC1C2` (stereo not given in full), the growth is 113% in [1]; 103% in [2]; 110% in test [3]; 97.2% in [5]; 71.1% in test [6]; 108% in [10]. Besides, the growth in test [7] is 110%; in test [8] it was 101%; in test [9], 107%.

For the molecule `Cc1cccc(C)c1NC(=O)CSC(=S)N1CCN(CCOCCO)CC1`, the growth in test [1] was 100%; in test [2] it was 117%; in test [3] it was 85.8%; in test [6] it was 110%; in [10], 90%; in test [7] it was 101%. For the same molecule, the growth was 96.4% in test [8] and 113% in [9].

Turning to `Cc1ccc2c(c1)c1nc3cc(C)c(C)cc3nc1n2CCN(C)C`, the growth was 13.5% in [1]; 7.71% (active) in [2]; 16.3% in test [3]; 9.12% (active) in [5]; 32.1% in test [6]; 31.2% in test [10]. Moreover, the growth was 12.2% in test [7], 26.5% in test [8] and -5.24% (active) in test [9].

With `OCC1OC(n2cnc3c(Cl)ncnc32)CC1O` (stereo not given), the growth is 118% in test [1]; 97.7% in test [2]; 101% in [3]; 104% in test [5]; 89.5% in test [6]; 101% in test [10]. The growth in [7] is 104%; in test [8] it was 107%; in test [9], 104%.

In the case of `COc1cc2c(cc1-c1c(C)noc1C)ncc1nc(C3CCCCC3)n([C@@H](C)COC(F)F)c12`, the growth was 56.8% in [1]; 55.5% in [2]; 41.9% in [3]; 53% in [5]; 27.7% in test [6]; 26.2% in test [10]. Moreover, the growth was 33.2% in test [7], 42.8% in test [8] and 9.21% (active) in [9].

Turning to `COc1ccc(-c2n/c(=C\c3c(O)[nH]c4ccc(OC)cc34)cc3c2=Nc2ccccc2-3)cc1`, the growth was -7.74% (active) in test [1]; 89.2% in test [2]; 97.8% in test [3]; 72.1% in test [6]; 76% in test [10]; 19.3% in [7]. The figures for the growth in [8] and in [9] were -82.3% (active) and 88.9%, respectively.

`COc1ccc(-c2cc(/C=C/C(=O)c3ccc(OC)c(OC)c3)[nH]n2)cc1`: the growth in test [1] was 32.7%; in [2], 50.9%; in [3] it was 26.1%; in test [5] it was -71.1% (active); in test [6], 66.6%; in [10], 1.47% (active). Besides, the growth in test [7] is 29.2%; in test [8], 13%; in [9], 24.5%.

In the case of `O=C1c2cccc3cccc(c23)C(=O)N1CC#Cc1ccc2c3c(cccc13)C(=O)N(CCN1CCNCC1)C2=O`, the growth is 73.7% in [1]; 102% in test [2]; 98.6% in test [3]; 73.1% in test [5]; 87.7% in test [6]; 99.8% in [10]. Besides, the growth in test [7] was 109%; in test [8] it was -2.58% (active); in test [9], 93.5%.

Consider `COC(c1ccccc1)(c1ccccc1)c1ccccc1`, for which the growth in [1] was 95.4%; in test [2], 101%; in test [3], 102%; in test [5], 101%; in [6], 147%; in test [10] it was 116%. Moreover, the growth is 104% in [7], 93% in test [8] and 123% in [9].

On to `O=C1Nc2ccccc2/C1=C/c1cn(CCCn2c3ccccc3c(=O)c3ccccc32)c2ccccc12`, for which the growth in test [1] is 79.2%; in test [2], 81.3%; in test [3], 86.8%; in [5] it was 96.3%; in test [6], 83.4%; in test [10], 77.5%. Also, the figures for the growth in test [7] and in [8] were 96.5% and 82.9%, respectively.

Regarding `CC(=O)c1c(C)[nH]c(-c2nc3ccc(N4CCN(C)CC4)cc3[nH]2)c1-c1ccc(N(C)C)cc1`, the growth is 40% in [1]; 47.4% in test [2]; 40.6% in test [3]; 53% in [5]; 33.1% in test [6]; 42.1% in test [10]. Moreover, the growth in test [7] is 40.2%; in [8], 38.7%; in test [9], 7% (active).

Turning to `N#CC1=C(N)Oc2c(c(N)nn2-c2ccccc2)C1c1ccc(Cl)cc1Cl` (stereo not given), the growth in [1] is 103%; in test [2] it was 102%; in test [3], 104%; in test [5], 106%; in [6], 86.9%; in test [10], 90.5%. The growth in test [7] was 108%; in test [8], 102%; in [9], 120%.

With `N#C/C(=C\c1ccc(-c2ccc(Br)cc2)o1)c1nc(-c2cccs2)cs1`, the growth is 91.3% in test [1]; 102% in test [2]; 97.8% in test [3]; 103% in test [5]; 91% in test [6]; 94.4% in [10]. The results for the growth in test [7], in [8] and in [9] were 109%, 100% and 125%, respectively.

For `C=C1C(=O)O[C@H]2[C@H]1CC/C(COC(=O)NCCc1c[nH]c3ccccc13)=C\CC[C@@]1(C)O[C@@H]21`, the growth in test [1] was 59.5%; in [2], 57.3%; in test [3], 83.2%; in test [5], 54.2%; in test [6], -52% (active); in test [10] it was -85.7% (active). For the same molecule, the growth was 66.9% in [7], -50.3% (active) in [8] and -38.2% (active) in [9].

For `Cc1ccc(Cc2cnc(NC(=O)/C=C/c3cccc(C)c3)s2)cc1`, the growth in [1] was 13.3%; in test [2] it was 36.8%; in test [3], 46.1%; in test [5] it was 1.93% (active); in test [6] it was 70.4%; in [10] it was 18.6%. Further, the growth in [7] is 16.1%; in [8] it was 17.8%; in test [9] it was -4.26% (active).
